# Results filed as inconclusive are left out. Unmarked numbers belong to inactive results. The call rests on the fitted dose curve.
# Experiment: qHTS assay to identify small molecule agonists of the NFkB signaling pathway - cell viability counter screen (AID 1159515); further: nearly all actives have a fitted effect of over 55% in size
# Conditions: NFkB-bla ME-180 viability, CellTiter-Glo luminescence, 5 h; series mostly up to 61 µM; activity, negative = cytotoxic: at the top concentration
# Excerpt: National Center for Advancing Translational Sciences [NCATS]
# NIH Chemical Genomics Center [NCGC]
# U.S. Environmental Protection Agency [EPA]
# National Institutes of Environmental Health Sciences [NIEHS]
# National Toxicology Program [NTP]
# U.S. Food and Drug Administration [FDA]
# Transcription factors and their stimulated target gene expression play pivotal roles across many cellular processes including responses to environmental stimuli. Proper regulation of associated pathways is critical to maintain cell health and function. Constitutive activation of transcription factor pathways has been implicated in tumors as it may block cellular functions such as apoptosis and lead to invasion and metastasis. One important transcription factor that stimulates gene expression in response to cytokines, UV radiation, and other stimuli is nuclear factor-kappa B (NFkB). To measure activation of the NFkB pathway, the CellSensor NFkB-bla ME-180 cell line (Life Technologies, Carlsbad, CA) that stably expresses beta-lactamase reporter gene under the regulation of a NF-kB response element was used. This assay allows measurement of the NFkB pathway activity induced by compounds in a ME-180 cell line. This system quantitates NF-kB activity using a FRET-based assay system where beta-lactamase expression disrupts FRET, allowing for fluorescent measurement of activity. This cell line has been used to screen the Tox21 10K compound library and to identify compounds that induce the NFkB pathway activity. The cytotoxicity of the Tox21 compound library against the NFkB-bla ME-180 cell line was tested in parallel by measuring cell viability using the CellTiter-Glo assay in the same wells.
# Tox21 Assay Protocol Summary:
# NFkB-bla ME-180 cells were dispensed at 2,000 cells/6 uL of assay medium per well into black wall/clear-bottom 1536-well plates using a Multidrop Combi (ThermoFisher Scientific, Waltham, MA) dispenser. After the assay plates were incubated at 37 C and 5% CO2 for an overnight, 23 nL of compounds dissolved in DMSO, positive controls or DMSO only was transferred to the assay plate by a Pintool station (Kalypsys, San Diego, CA). The assay plates were incubated at 37 C and 5% CO2 for 5 hr. One uL of LiveBLAzer B/G FRET substrate (Life Technologies) was added using a Flying Reagent Dispenser (Aurora Discovery, San Diego, CA) and the plates were incubated at room temperature for 1.5 hr. Fluorescence intensity (405 nm excitation, 460 nm and 530 nm emissions) was measured using an Envision plate reader (PerkinElmer, Shelton, CT). For cytotoxicity, 3 ul/well of CellTiter-Glo reagent was added into the assay plates using an FRD. After 30 min incubation at room temperature, the luminescence intensity was measured using a ViewLux plate reader (PerkinElmer).
# On the % scale 0 is the no-effect control and ±100 the full control effect.
row,SMILES,"activity, negative = cytotoxic"
1,CC(C)CCC(=O)CCC(C)C,5.36%
2,NS(=O)(=O)c1ccccc1OC(F)(F)F,8.6%
3,NCCc1ccn[nH]1,4.06%
4,O=C1c2ccccc2-c2ccccc21,-2.71% [at 78.8 µM]
5,CCCCC/C=C/CC(=O)OC,8.04%
6,O=C1NC2NC(=O)NC2N1 (stereo not given),-3.11%
7,COc1ccc(NS(=O)(=O)c2ccc(N)cc2)nn1,4.49%
8,O=C(Nc1cccc(C2=NCCN2)c1)Nc1cccc(C2=NCCN2)c1,-6.15% [at 28.5 µM]
9,CCC1COC(=O)O1 (stereo not given),12.9%
10,CCCCCCCCCCCCCCCCCCN(C)C,-13.2%
11,CCC(O)C(C)(C)C (stereo not given),14% [at 78.8 µM]
12,O=S(=O)(O)CCO,14.3% [at 78.8 µM]
13,C=CCOCC(O)CCl (stereo not given),7.75%
14,O=C1CC[C@H](C(=O)N2CCCCC2)N1,0.855%
15,C=CCOc1c(Br)cc(Br)cc1Br,-1.84%
16,Cc1cc(C)cc([N+](=O)[O-])c1,0.219% [at 78.8 µM]
17,CC(=O)OCCCc1ccccc1,12.1%
18,FC(F)(F)c1ccc(Cl)cc1Cl,-2.78%
19,Cc1cccc(Nc2ccncc2S(=O)(=O)NC(=O)NC(C)C)c1,11.6%
20,CCCCCCCCCCCCCCCC(=O)NCCO,9.76%

row,SMILES,"activity, negative = cytotoxic"
1,F[Si-2](F)(F)(F)(F)F,6.09%
2,COCCOCCOCCOC,3.59%
3,Nc1cc(C(=O)O)ccc1Cl,-0.28%
4,CC(C)SCc1ccco1,5.3% [at 28.5 µM]
5,Cc1nc(C)nc(N2C[C@@H](C)N(c3ccnc([C@@H](C)O)n3)[C@@H](C)C2)n1,4.46%
6,C[CH2][Ge]([Cl])([CH2]C)[CH2]C,0% [at 78.8 µM]
7,CC(C)COC(=O)/C=C/c1ccccc1,2.86%
8,CN(C)CCOCCN(C)CCO,9.1%
9,Cc1cccc(NC(=S)N(C)C)c1,-2.38%
10,O=C1OC(=O)c2cc(Oc3ccc4c(c3)C(=O)OC4=O)ccc21,-2.26%
11,CCCCCCCCCCCCCCCCI,-5.26% [at 28.5 µM]
12,Nc1ccc(S(=O)(=O)Nc2ccccn2)cc1,10.5%
13,O=C(O)Cc1cccc(-c2cc(CCCCCCc3ccc(O[C@H]4O[C@H](CO)[C@@H](O)[C@H](O)[C@@H]4O)c(-c4cccc(CC(=O)O)c4)c3)ccc2O[C@H]2O[C@H](CO)[C@@H](O)[C@H](O)[C@@H]2O)c1,0.959% [at 0.628 µM]
14,CCCCOC(=O)C(=O)OCCCC,-12.6%
15,Cc1ncc([N+](=O)[O-])n1CC(O)CCl (stereo not given),-27.5%
16,COc1cc(C=O)ccc1OC(=O)C(C)C,11%
17,O=P(O)(O)OCC(O)CO (stereo not given),7.08%
18,CC1(N)CCC(C(C)(C)N)CC1 (stereo not given),9.33%
19,CN[C@@H]1[C@H](O)[C@H](NC)[C@H]2O[C@@]3(O)C(=O)C[C@@H](C)O[C@H]3O[C@@H]2[C@H]1O,10.6%
20,CCC1Nc2cc(Cl)c(S(N)(=O)=O)cc2S(=O)(=O)N1 (stereo not given),2.68%

# Reference: PubChem BioAssay (Tox21)
